PubChem BioAssay
Active and inactive are the calls of the source. No stated cut-off is given here; in the data, active means inhibition above about 33%; inactive means the rest.

Assay: VP16 transactivation reporter inhibitors, counter-screen for LRH-1 inverse agonist project, cell-based, luminescence, high throughput (AID 651615)
Conditions: Gal4-VP16 luciferase reporter cells, at 3.6 µM, hits give high values

**Q.** For Cc1cccc(-n2c(CNC(=O)c3ccccc3)nnc2SCC(=O)Nc2nccs2)c1, which inhibition is on record?
**A.** 3.06% (inactive)

**Q.** With CN(C)CCNc1ccc2nnn3c4ccc(O)cc4c(=O)c1c23 as the compound, how does the inhibition read?
**A.** 75.9% (active)

**Q.** Which inhibition does the source give for Cc1sc2ncnc(NCC3COc4ccccc4O3)c2c1C (stereo unspecified) here?
**A.** 57.4% (active)

**Q.** With Cc1nc2ccc(NC(=O)c3cc(S(=O)(=O)N(C)c4ccccc4)ccc3Cl)cc2s1 as the compound, how does the inhibition read?
**A.** 47.6% (active)

**Q.** For CN(C)CCN1C(=O)c2cccc3cc([N+](=O)[O-])cc(c23)C1=O, which inhibition is on record?
**A.** 68.2% (active)

**Q.** With CCc1c(C)nc2ncnn2c1NCCc1ccc(OC)cc1 as the compound, how does the inhibition read?
**A.** 42.2% (active)

**Q.** With Cc1c(C(C)C)c(=O)n(-c2ccc(S(=O)(=O)NCc3ccccc3)cc2)n1C as the compound, how does the inhibition read?
**A.** 44.1% (active)

**Q.** For O=C(CSc1nnnn1C1CC2CCC1C2)Nc1ccnc2ccccc12 (stereo unspecified), which inhibition is on record?
**A.** 59.1% (active)

**Q.** With CC1(C)CC(N2CCCC2)=CC(=[N+]2CCCC2)C1 as the compound, how does the inhibition read?
**A.** 51.4% (active)

**Q.** For CC1(C)CC(N2CCCC2)=CC(=[N+]2CCCCC2)C1, which inhibition is on record?
**A.** 52.5% (active)

**Q.** With COc1ccc(-c2coc3c(C(=O)NCc4ccc(OC)c(OC)c4)cccc23)c(C)c1 as the compound, how does the inhibition read?
**A.** 57.8% (active)

**Q.** With COc1ccc(CC(=O)Nc2cccc(S(=O)(=O)N3CCCCCC3)c2)cc1OC as the compound, how does the inhibition read?
**A.** 49.3% (active)

**Q.** For Clc1ccc(-c2nnc(CSc3nnc(-c4cccs4)n3Cc3ccccc3)o2)cc1, which inhibition is on record?
**A.** 41.6% (active)

**Q.** For O=C(CSc1nnc(Cn2nnc3ccccc32)o1)N(Cc1ccc(F)cc1)c1ccccc1, which inhibition is on record?
**A.** 56.9% (active)

**Q.** For CC(C)C(=O)NC(c1ccc(Cl)cc1Cl)c1ccc2cccnc2c1O (stereo unspecified), which inhibition is on record?
**A.** 47.6% (active)

**Q.** For Cc1ccc(S(=O)(=O)CC2CSc3nc4ccccc4n32)cc1 (stereo unspecified), which inhibition is on record?
**A.** 50.7% (active)
